This is part of a sample that, as a whole, favours compounds with a hit. Of some 83,000 tested, about 20% had one in any assay.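 Each cell line was grown in a 96-well plate and treated with one concentration of compound for 48 hours. Values below 10 were considered active.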 Activity calls are given as the source filed them.
Each molecule was assayed on SW-620 colon (assay: NCI-60 one-dose screen, 48 h (100 = growth as untreated, 0 = no growth, -100 = all killed)). Settings: 10 µM.
With `O=C(COc1ccc(-c2nc3ccccc3[nH]2)cc1)N=Nc1c(O)[nH]c2ccccc12` the growth was 85.6% (inactive). With `C[C@]12CC[C@H]3[C@@H](CC=C4C[C@@H](O)CC[C@@]43C)[C@@H]1CC[C@@H]2C(=O)C/C=N/O` the growth was 102% (inactive). In the case of `COc1ccc(N2CCN(c3nc(-c4ccccc4)c(C#N)c(=O)[nH]3)CC2)cc1`, the growth is reported as 113% (inactive). With `CCCCCCCCCCCC(=O)NCCCN(C)C` the growth was 102% (inactive). For `COc1cccc(-c2nnc(COc3ccc(-c4nc5ccccc5[nH]4)cc3OC)o2)c1`, the growth was 110% (inactive). With `N/C(=N\O)c1cn(C2OC(CO)C(O)C2O)c2ncnc(N)c12` (stereo unspecified) the growth was -12.1% (active). In the case of `Nc1ccc(C2=CC(c3ccc(Cl)cc3)N3C=CSC3=N2)cc1` (stereo unspecified), the growth is reported as -60.5% (active). In the case of `O=[N+]([O-])c1cc2ncccc2c2ncccc12`, the growth is reported as 85.4% (inactive). With `O=C(CCc1ccccc1)N1CCN(C(=O)CCc2ccccc2)CC1` the growth was 109% (inactive). For `COc1ccc(CCc2nc3cc(-c4c(C)noc4C)ccc3n2CCN2CCOCC2)cc1`, the growth was 26.6% (inactive). `CCOC(=O)C(=O)Cc1cccnn1` was tested, and the growth was 109% (inactive). With `FC(F)(F)c1ccc(-c2nc(-c3nc4cc(Cl)c(Cl)cc4[nH]3)c3ccccn23)cc1` the growth was 80% (inactive). `COc1cc(CSc2nc3ccc(C)cc3c(=O)n2-c2ccccc2)cc(OC)c1OC` was tested, and the growth was 29.7% (inactive). In the case of `CC(C)C[C@H](NC(=O)Cn1ccc2ccccc2c1=O)B(O)O`, the growth is reported as 42.8% (inactive). In the case of `CCCCC(=O)N(c1ccc(Nc2c3ccccc3nc3cc([N+](=O)[O-])ccc23)cc1)S(C)(=O)=O`, the growth is reported as 71.5% (inactive). `N#Cc1ncc(-c2cc(F)ccc2F)c(NC2CCCCCC2)n1` was tested, and the growth was 96.1% (inactive). For `Cc1nnc2c3nnc(-c4ccc(Cl)cc4)n3c3ccccc3n12`, the growth was 106% (inactive). In the case of `O=CNc1c(Cl)cc2c(c1Cl)Cc1cc([N+](=O)[O-])ccc1-2`, the growth is reported as 41.4% (inactive). In the case of `O=C(Nc1ccc(OS(=O)(=O)Cc2ccccc2)cc1)C12CC3CC(CC(C3)C1)C2`, the growth is reported as 25.3% (inactive). With `COc1cc(CSc2nc3ccc(C)cc3c(=O)n2Cc2ccccc2)cc(OC)c1OC` the growth was 25.8% (inactive). In the case of `CC(=O)[C@H]1CC[C@H]2[C@@H]3CC[C@@H]4CC=C(C=O)C[C@]4(C)[C@H]3CC[C@]12C`, the growth is reported as 106% (inactive). For `O=[N+]([O-])c1ccc(Br)o1`, the growth was 109% (inactive). `CCc1nn2c(-c3cc(OC)c(OC)c(OC)c3)c(-c3cc(OC)c(OC)c(OC)c3)nc2s1` was tested, and the growth was 86.3% (inactive). In the case of `N#Cc1c2c([nH]c(=O)c1C(N)=O)CCCCC2`, the growth is reported as 101% (inactive). With `COC(=O)[C@]12CC[C@@H](C)[C@H](C)[C@@H]1C1=CC[C@@H]3[C@@]4(C)CC(=O)[C@H](O)[C@@]5(C)COC(=C45)C[C@@]3(C)[C@]1(C)CC2` the growth was -60% (active). In the case of `C=CCNCCCN1C(=O)c2ccc3c4c(ccc(c24)C1=O)C(=O)N(CCCNCC=C)C3=O`, the growth is reported as -54.1% (active). In the case of `COc1ccc(Cn2cc3c(c2-c2cc(OC)c(OC)c(OC)c2)CCc2cnoc2-3)cc1N`, the growth is reported as 20.4% (inactive). For `Cc1ccc2nc(-c3ccc(OCC(=O)N=Nc4c(O)[nH]c5ccccc45)cc3)[nH]c2c1`, the growth was 6.51% (active). `COc1cc(OC)cc(-c2n/c(=C\c3c(O)[nH]c4ccc(OC)cc34)cc3c2=Nc2ccccc2-3)c1` was tested, and the growth was 46.9% (inactive). With `O=c1ccc2nc(-c3ccccc3)nn(-c3ccccc3)c-2c1` the growth was -80.5% (active). `NS(=O)(=O)c1ccc(N2N=C(c3ccc(-c4ccccc4)cc3)CC2c2ccc(Cl)cc2)cc1` (stereo unspecified) was tested, and the growth was 93.2% (inactive). `O=C(NC1CCCC1)c1ccc(N2CCC(NCc3cccc(C(F)(F)F)c3)CC2)cc1` was tested, and the growth was 97% (inactive). For `COc1cc(OC)cc(-c2ccc(-c3ccc(C(=N)N)cn3)o2)c1`, the growth was -90.3% (active). `COc1ccc(-c2oncc2-c2cc(OC)c3c(c2)OCO3)cc1` was tested, and the growth was 16.4% (inactive). `COc1cc2ccnc(C=O)c2cc1OC` was tested, and the growth was 30.2% (inactive). In the case of `N#Cc1ccc(-n2cnc(NC(=O)[C@H]3CCN(C#N)C3)c2)cc1`, the growth is reported as 16.6% (inactive). With `Oc1ccccc1-c1nnc(Cn2c(Cc3cccc4ccccc34)nc3ccccc32)o1` the growth was 103% (inactive). In the case of `Fc1ccc(Nc2ccnc(N3CCN(c4ccnc5cc(Cl)ccc45)CC3)n2)cc1`, the growth is reported as 63.2% (inactive).

These molecules were tested on MCF7 breast in the same assay as above. Settings: 10 µM.
For `O=C(COc1ccc(-c2nc3ccccc3[nH]2)cc1)N=Nc1c(O)[nH]c2ccccc12`, the growth was 42.5% (inactive). `C[C@]12CC[C@H]3[C@@H](CC=C4C[C@@H](O)CC[C@@]43C)[C@@H]1CC[C@@H]2C(=O)C/C=N/O` was tested, and the growth was 95.6% (inactive). For `COc1ccc(N2CCN(c3nc(-c4ccccc4)c(C#N)c(=O)[nH]3)CC2)cc1`, the growth was 93.9% (inactive). For `CCCCCCCCCCCC(=O)NCCCN(C)C`, the growth was 65.7% (inactive). For `COc1cccc(-c2nnc(COc3ccc(-c4nc5ccccc5[nH]4)cc3OC)o2)c1`, the growth was 73.6% (inactive). `N/C(=N\O)c1cn(C2OC(CO)C(O)C2O)c2ncnc(N)c12` (stereo unspecified) was tested, and the growth was -29.9% (active). In the case of `Nc1ccc(C2=CC(c3ccc(Cl)cc3)N3C=CSC3=N2)cc1` (stereo unspecified), the growth is reported as -32.1% (active). In the case of `O=[N+]([O-])c1cc2ncccc2c2ncccc12`, the growth is reported as 60.6% (inactive). In the case of `O=C(CCc1ccccc1)N1CCN(C(=O)CCc2ccccc2)CC1`, the growth is reported as 95.7% (inactive). With `COc1ccc(CCc2nc3cc(-c4c(C)noc4C)ccc3n2CCN2CCOCC2)cc1` the growth was 34.5% (inactive). In the case of `CCOC(=O)C(=O)Cc1cccnn1`, the growth is reported as 95.3% (inactive). In the case of `FC(F)(F)c1ccc(-c2nc(-c3nc4cc(Cl)c(Cl)cc4[nH]3)c3ccccn23)cc1`, the growth is reported as 48% (inactive). `COc1cc(CSc2nc3ccc(C)cc3c(=O)n2-c2ccccc2)cc(OC)c1OC` was tested, and the growth was 19.9% (inactive). In the case of `CC(C)C[C@H](NC(=O)Cn1ccc2ccccc2c1=O)B(O)O`, the growth is reported as 31.4% (inactive). `CCCCC(=O)N(c1ccc(Nc2c3ccccc3nc3cc([N+](=O)[O-])ccc23)cc1)S(C)(=O)=O` was tested, and the growth was 17.2% (inactive). With `N#Cc1ncc(-c2cc(F)ccc2F)c(NC2CCCCCC2)n1` the growth was 82.3% (inactive). For `Cc1nnc2c3nnc(-c4ccc(Cl)cc4)n3c3ccccc3n12`, the growth was 101% (inactive). `O=CNc1c(Cl)cc2c(c1Cl)Cc1cc([N+](=O)[O-])ccc1-2` was tested, and the growth was 15.3% (inactive). In the case of `O=C(Nc1ccc(OS(=O)(=O)Cc2ccccc2)cc1)C12CC3CC(CC(C3)C1)C2`, the growth is reported as 80.7% (inactive). `COc1cc(CSc2nc3ccc(C)cc3c(=O)n2Cc2ccccc2)cc(OC)c1OC` was tested, and the growth was 18% (inactive). `CC(=O)[C@H]1CC[C@H]2[C@@H]3CC[C@@H]4CC=C(C=O)C[C@]4(C)[C@H]3CC[C@]12C` was tested, and the growth was 81.1% (inactive). With `O=[N+]([O-])c1ccc(Br)o1` the growth was 95.7% (inactive). In the case of `CCc1nn2c(-c3cc(OC)c(OC)c(OC)c3)c(-c3cc(OC)c(OC)c(OC)c3)nc2s1`, the growth is reported as 57.4% (inactive). In the case of `N#Cc1c2c([nH]c(=O)c1C(N)=O)CCCCC2`, the growth is reported as 103% (inactive). In the case of `COC(=O)[C@]12CC[C@@H](C)[C@H](C)[C@@H]1C1=CC[C@@H]3[C@@]4(C)CC(=O)[C@H](O)[C@@]5(C)COC(=C45)C[C@@]3(C)[C@]1(C)CC2`, the growth is reported as -45.8% (active). For `C=CCNCCCN1C(=O)c2ccc3c4c(ccc(c24)C1=O)C(=O)N(CCCNCC=C)C3=O`, the growth was -64.8% (active). With `COc1ccc(Cn2cc3c(c2-c2cc(OC)c(OC)c(OC)c2)CCc2cnoc2-3)cc1N` the growth was 16% (inactive). With `Cc1ccc2nc(-c3ccc(OCC(=O)N=Nc4c(O)[nH]c5ccccc45)cc3)[nH]c2c1` the growth was -24.7% (active). `COc1cc(OC)cc(-c2n/c(=C\c3c(O)[nH]c4ccc(OC)cc34)cc3c2=Nc2ccccc2-3)c1` was tested, and the growth was -64.9% (active). For `O=c1ccc2nc(-c3ccccc3)nn(-c3ccccc3)c-2c1`, the growth was -66.7% (active). In the case of `NS(=O)(=O)c1ccc(N2N=C(c3ccc(-c4ccccc4)cc3)CC2c2ccc(Cl)cc2)cc1` (stereo unspecified), the growth is reported as 62.6% (inactive). With `O=C(NC1CCCC1)c1ccc(N2CCC(NCc3cccc(C(F)(F)F)c3)CC2)cc1` the growth was 95.8% (inactive). In the case of `COc1cc(OC)cc(-c2ccc(-c3ccc(C(=N)N)cn3)o2)c1`, the growth is reported as -66.2% (active). `COc1ccc(-c2oncc2-c2cc(OC)c3c(c2)OCO3)cc1` was tested, and the growth was 18% (inactive). With `COc1cc2ccnc(C=O)c2cc1OC` the growth was 23.8% (inactive). `N#Cc1ccc(-n2cnc(NC(=O)[C@H]3CCN(C#N)C3)c2)cc1` was tested, and the growth was 4.82% (active). In the case of `Oc1ccccc1-c1nnc(Cn2c(Cc3cccc4ccccc34)nc3ccccc32)o1`, the growth is reported as 102% (inactive). In the case of `Fc1ccc(Nc2ccnc(N3CCN(c4ccnc5cc(Cl)ccc45)CC3)n2)cc1`, the growth is reported as 19.2% (inactive).
